PubChem BioAssay (NCATS)
Where “and” joins values, the source holds several entries; their conditions need not be identical. Equal entries are not always repeated. Inconclusive results are not listed. Calls of active or inactive are those of the source. Unless noted, calls follow the shape of the dose curve; as a rule, active = well fitted curve in the direction sought with a large enough effect; inconclusive = small, poorly fitted or top-dose-only effect, or another doubt; inactive = no such curve, though single readings can be large; an effect the other way counts as inactive or inconclusive.

Key:
[1] = Cell Viability - HepG2 (AID 433; calls by dose curve;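 also: potency is read from the fitted curve at half-maximal effect; potency for ATP loss meaning cytotoxicity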); details: qHTS
Procedure, shortened: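 Cytotoxicity read as ATP loss (CellTiter-Glo luminescence) after 40 hr compound exposure of HepG2, 1500 cells/well, 37 °C. AC50 by Hill equation; 0% set by DMSO, 100% inhibition by 100 uM tamoxifen.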

[2] = Cell Viability - Renal Proximal Tubule (AID 545); details: renal proximal tubule cells viability, primary cells of rat origin; at 91.7 µM (top of the series);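 also: 0% = DMSO only and -100% = 100 µM tamoxifen; nearly all actives have a fitted effect of over 40% in size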
Procedure, shortened: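 Viability taken as intracellular ATP (CellTiter-Glo luminescence) after 40 hr, 37 °C compound treatment of primary proximal tubule cells from rat kidney, 1000 cells/well; Hill-equation fits of qHTS concentration-response data gave AC50.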

[3] = MultiTox-Fluor Cytotoxicity Assay - LYMP1-001 - Live Cells (AID 947); details: LYMP1-001 lymphoblastoid cells, live-cell protease fluorescence viability; series mostly up to 92.2 µM;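 also: 0% = DMSO only and full inhibition = tetraoctylammonium bromide control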
[4] = Cell Viability - LYMP1-002 - Assay at 16 hr (AID 948); details: LYMP1-002 lymphoblastoid cell viability; series mostly up to 92.2 µM;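 also: 0% = DMSO alone and full effect = 92 µM tetraoctylammonium bromide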
Procedure, shortened: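 ATP luminescence (CellTiter-Glo) was measured after 16 hr compound exposure at 37 C of 2500 lymphoblastoid LYMP1-002 cells per well. Concentration-response curves were fitted with the Hill equation to give AC50.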

[5] = MultiTox-Fluor Cytotoxicity Assay - LYMP1-002 - Live Cells (AID 955); details: LYMP1-002 lymphoblastoid live-cell protease fluorescence viability; series mostly up to 46.1 µM; also: % is scaled to controls: 0 for no effect and ±100 for the full control effect
Procedure, shortened: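 Human lymphoblastoid LYMP1-002 cells, 2500/well in complete medium, rested 5 hr at 37 C, then exposed to compounds for 16 hr at 37 C. Live-cell protease cleavage of GF-AFC read by fluorescence (Ex/Em 405/510) after 60 min at room temperature; AC50 from Hill fits.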

[6] = MultiTox-Fluor Cytotoxicity Assay - LYMP1-003 - Dead Cells (AID 961); details: LYMP1-003 lymphoblastoid cells, dead-cell protease fluorescence; series mostly up to 92.2 µM; also: nearly all actives have a fitted effect of over 70% in size
Procedure, shortened: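 LYMP1-003 lymphoblastoid, 2500 cells/well, 5 hr settle then 16 hr cpd at 37 C; MultiTox-Fluor reagent 60 min RT; Ex/Em 485/520 dead-cell signal; norm. DMSO = 0%, 15 uM tetraoctylammonium bromide = 100%; Hill AC50.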

[7] = Cell Viability - LYMP2-019 (AID 973); details: LYMP2-019 lymphoblastoid cell line viability; series mostly up to 92.2 µM;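 also: 0% = DMSO alone and full effect = 92 µM tetraoctylammonium bromide; nearly all actives have a fitted effect of over 55% in size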
Procedure, shortened: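 Human lymphoblastoid cells were seeded at 2500 cells/well, preincubated 5 hr at 37 C, then exposed to compounds for 24 hr at 37 C in complete medium. Intracellular ATP was measured by CellTiter-Glo luminescence; AC50 from Hill fits.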

[8] = Cell Viability - LYMP2-021 (AID 974); details: LYMP2-021 lymphoblastoid cells viability; series mostly up to 92.2 µM;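 also: compound exposure lasts 24 hours at 37 °C; % is scaled to controls: 0 for no effect and ±100 for the full control effect; nearly all actives have a fitted effect of over 55% in size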
Procedure, shortened: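 Human lymphoblastoid cells (2500/well) were preincubated 5 hr at 37 C, then exposed to compounds for 24 hr at 37 C in complete medium. Intracellular ATP was read by CellTiter-Glo luminescence; AC50 came from Hill-equation fits of concentration-response data.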

[9] = Cell Viability - LYMP2-025 (AID 976); details: LYMP2-025 lymphoblastoid cell viability; series mostly up to 92.2 µM;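 also: plate controls were DMSO only for no effect and tetraoctylammonium bromide control for full effect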
Procedure, shortened: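 Human lymphoblastoid LYMP2-025 cells (2500/well) were pre-incubated 5 hr at 37 C, then treated with compounds for 24 hr at 37 C in complete medium. Viability was read as intracellular ATP by CellTiter-Glo luminescence; AC50 from Hill fits.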

[10] = Cell Viability - LYMP2-002 (AID 977); details: LYMP2-002 lymphoblastoid cell viability, qHTS; series mostly up to 92.2 µM;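 also: plate controls were DMSO only for no effect and 92 µM tetraoctylammonium bromide for full effect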
Procedure, shortened: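 Cytotoxicity is scored as concentration-dependent loss of cellular ATP in a human lymphoblastoid line after 24 hr compound treatment at 37 C. AC50 is obtained by modelling concentration-response data with the Hill equation.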

[11] = Cell Viability - LYMP2-006 (AID 978); details: LYMP2-006 lymphoblastoid cell viability, qHTS; series mostly up to 92.2 µM; also: % is scaled to controls: 0 for no effect and ±100 for the full control effect; nearly all actives have a fitted effect of over 60% in size
Procedure, shortened: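 Potency values are Hill-fit AC50s for decreases in intracellular ATP (CellTiter-Glo luminescence). LYMP2-006 lymphoblastoid cells, 2500 per well, were exposed to compound in complete culture medium for 24 hr at 37 C.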

[12] = Cell Viability - LYMP2-014 (AID 983); details: LYMP2-014 lymphoblastoid cells, viability qHTS; series mostly up to 92.2 µM;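 also: plate controls were DMSO only for no effect and 92 µM tetraoctylammonium bromide for full effect; nearly all actives have a fitted effect of over 50% in size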
Procedure, shortened: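 Human lymphoblastoid cells (2500/well) were pre-incubated 5 hr at 37 C, then exposed to compounds in complete medium for 24 hr at 37 C. Intracellular ATP was read by CellTiter-Glo luminescence after 30 min at room temperature; AC50 from Hill fits.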

[13] = Cell Viability - LYMP2-016 (AID 984); details: LYMP2-016 lymphoblastoid cell viability, qHTS; series mostly up to 92.2 µM; also: % is scaled to controls: 0 for no effect and ±100 for the full control effect; nearly all actives have a fitted effect of over 55% in size
Procedure, shortened: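 Cytotoxicity was scored by luminescent ATP content (CellTiter-Glo) after 24 h compound exposure at 37 C of a human lymphoblastoid line at 2500 cells/well. Concentration-response data were fitted to the Hill equation for AC50.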

[14] = Cell Viability - LYMP2-026 (AID 989); details: LYMP2-026 lymphoblastoid cell viability, qHTS; series mostly up to 92.2 µM; also: % is scaled to controls: 0 for no effect and ±100 for the full control effect; nearly all actives have a fitted effect of over 50% in size
Procedure, shortened: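 Human lymphoblastoid cells (2500/well) in complete medium were preincubated 5 hr at 37 C, then exposed to compounds for 24 hr at 37 C. Cellular ATP was read by CellTiter-Glo luminescence; AC50 from Hill-equation fits of concentration-response data.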

[15] = Cell Viability - LYMP1-002 - Assay at 24 hr (AID 993); details: LYMP1-002 lymphoblastoid cells viability; series mostly up to 92.2 µM; also: % is scaled to controls: 0 for no effect and ±100 for the full control effect
Procedure, shortened: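 Human lymphoblastoid LYMP1-002 cells, 2500/well in complete medium, were treated with compounds for 24 h at 37 C; intracellular ATP was read by CellTiter-Glo luminescence. AC50 values came from Hill-equation fits of qHTS concentration-response data.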

[16] = Cell Viability - LYMP1-002 - Assay at 40 hr (AID 994); details: LYMP1-002 lymphoblastoid cell viability; series mostly up to 92.2 µM;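 also: 0% = DMSO only and full inhibition = 92 µM tetraoctylammonium bromide; nearly all actives have a fitted effect of over 60% in size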
Procedure, shortened: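 Human lymphoblastoid cells, 2500/well in complete medium, were preincubated 5 hr at 37 C, then exposed to compounds for 40 hr at 37 C. Intracellular ATP was read by CellTiter-Glo luminescence after 30 min at room temperature; AC50 from Hill-equation fits.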

[17] = qHTS assay for small molecule activators of the p53 signaling pathway (AID 651743; active = well fitted activation curve with a large enough effect in the signal ratio, not every such curve was filed as active; the % refers to the signal ratio; also: % of control where 0% means no effect); details: HCT-116 p53RE-bla, beta-lactamase FRET ratio, 16 h; activation: active compounds read high
Procedure, shortened: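 Screen for p53 pathway agonists uses stably transfected p53RE-bla HCT-116 cells, 4,000 per well, treated 16 h at 37 C with compounds in DMSO.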

[18] = qHTS assay for small molecule disruptors of the mitochondrial membrane potential - 1 hr assay (AID 651754; calls by dose curve; also: % is scaled to controls: 0 for no effect and ±100 for the full control effect; nearly all actives have a fitted effect of over 35% in size); details: series mostly up to 92.2 µM
Procedure, shortened: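 HepG2 cells, attached overnight at 37C, were exposed to compound or DMSO vehicle for 1 hr at 37C, 5% CO2, then stained with Mito-MPS dye for 30 min. Red aggregate versus green monomer fluorescence reports membrane potential.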

[19] = molecular target: Retinoic acid receptor RXR-alpha (Homo sapiens) (UniProt P19793); experiment: qHTS assay for small molecule antagonists of retinoid X receptor alpha signaling (AID 588546; active = well fitted inhibition curve with a large enough effect in the signal ratio, with a control signal flat, not every such curve was filed as active; the % refers to the signal ratio;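 also: cells stimulated with 9-cis-retinoic acid as agonist; % is scaled to controls: 0 for no effect and ±100 for the full control effect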); details: HEK293T RXRa-UAS-bla, beta-lactamase ratio, antagonist mode
Procedure, shortened: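 Beta-lactamase reporter inhibition, read as CCF4 fluorescence ratio (ex 405, em 460/530 nm) after 2 h at RT. HEK293T UAS-bla cells, 2500/well, were stimulated with 9-cis-RA at 500 or 100 nM final alongside test compound for 18 h at 37 C.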

[20] = qHTS assay for environmental chemicals that activate the Aryl hydrocarbon Receptor (AhR) signaling pathway (AID 651777); details: 1A2-DRE human hepatoma cells, luciferase, 24 h; activation: active compounds read high; also: % of control where 0% means no effect; nearly all actives have a fitted effect of over 15% in size
Procedure, shortened: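 Human hepatoma 1A2-DRE cells stably carrying a DRE/CYP1A2 promoter–luciferase reporter, 1,200 cells/well, exposed to compound 24 hr at 37 C. Luciferase read by One-Glo luminescence after 30 min at room temperature; increased signal marks AhR activation.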

Retinoic acid receptor RXR-alpha (Homo sapiens), sequence (P19793 whole entry, looked up): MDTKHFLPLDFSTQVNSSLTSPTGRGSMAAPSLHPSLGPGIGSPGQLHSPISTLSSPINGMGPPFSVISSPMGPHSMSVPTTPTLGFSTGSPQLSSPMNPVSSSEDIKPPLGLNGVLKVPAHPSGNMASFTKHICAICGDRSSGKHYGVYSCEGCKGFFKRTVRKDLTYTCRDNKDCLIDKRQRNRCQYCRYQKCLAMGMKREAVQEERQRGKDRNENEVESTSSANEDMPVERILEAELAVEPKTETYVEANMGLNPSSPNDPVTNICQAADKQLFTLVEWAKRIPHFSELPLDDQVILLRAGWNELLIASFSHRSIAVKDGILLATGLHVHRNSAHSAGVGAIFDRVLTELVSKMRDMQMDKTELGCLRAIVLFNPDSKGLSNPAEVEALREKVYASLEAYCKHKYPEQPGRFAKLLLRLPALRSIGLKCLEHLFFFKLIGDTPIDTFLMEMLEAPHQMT

c1ccccc1
inactive: Potency [1] > 92 µM | activity change, negative = cytotoxicity [2] 3.93% and -11% | Potency [3] | Potency [4] | Potency [5] | Potency [6] | Potency [7] | Potency [8] | Potency [9] | Potency [10] | Potency [11] | Potency [12] | Potency [13] | Potency [14] | Potency [15] | Potency [16] | activation [17] 0.891% [middle of 4 runs] | Potency [18]

COC(=O)c1ccc(C=O)cc1
inactive: Potency [1] > 92 µM | activity change, negative = cytotoxicity [2] -14.2% | Potency [3] | Potency [4] | Potency [5] | Potency [6] | Potency [7] | Potency [8] | Potency [9] | Potency [10] | Potency [11] | Potency [12] | Potency [13] | Potency [14] | Potency [15] | Potency [16] | max response [19] 21.2% and -1.21% | activation [17] -0.565% and 0.101% | Potency [18] | activation [20] 1.65% and -0.822%

COCC(=O)O
inactive: Potency [1] > 92 µM | activity change, negative = cytotoxicity [2] -6.52% | Potency [3] | Potency [4] | Potency [5] | Potency [6] | Potency [7] | Potency [8] | Potency [9] | Potency [10] | Potency [11] | Potency [12] | Potency [13] | Potency [14] | Potency [15] | Potency [16] | max response [19] 8.65% and -6.69% | activation [17] 0.0042% and -6.16% | Potency [18] | activation [20] -1.91% and 0.0528%

C/C=C\c1ccc(OC)cc1
inactive: Potency [1] > 92 µM | activity change, negative = cytotoxicity [2] -7.43% | Potency [3] | Potency [4] | Potency [5] | Potency [6] | Potency [7] | Potency [8] | Potency [9] | Potency [10] | Potency [11] | Potency [12] | Potency [13] | Potency [14] | Potency [15] | Potency [16] | max response [19] 3.92% | activation [20] -0.657%

Cc1ccc([N+](=O)[O-])cc1N
inactive: Potency [1] > 92 µM | activity change, negative = cytotoxicity [2] -8.34% | Potency [3] | Potency [4] | Potency [5] | Potency [6] | Potency [7] | Potency [8] | Potency [9] | Potency [10] | Potency [11] | Potency [12] | Potency [13] | Potency [14] | Potency [15] | Potency [16] | max response [19] -2.87% and -11.4% | activation [17] -1.56% and -5% | Potency [18] | activation [20] 6.03% and 2.09%

COC(=O)c1ccc(C)cc1
inactive: Potency [1] > 92 µM | activity change, negative = cytotoxicity [2] -5.83% | Potency [3] | Potency [4] | Potency [5] | Potency [6] | Potency [7] | Potency [8] | Potency [9] | Potency [10] | Potency [11] | Potency [12] | Potency [13] | Potency [14] | Potency [15] | Potency [16] | max response [19] 25.4% and -1.75% | activation [17] 2.24% and -1.53% | Potency [18] | activation [20] -1.02% and 0.0239%

COc1c2ccoc2cc2oc(=O)ccc12
inactive: Potency [1] > 92 µM | activity change, negative = cytotoxicity [2] -16.3% | Potency [3] | Potency [4] | Potency [5] | Potency [6] | Potency [7] | Potency [8] | Potency [9] | Potency [10] | Potency [11] | Potency [12] | Potency [13] | Potency [14] | Potency [15] | Potency [16] | max response [19] 23.4% | activation [17] 6.05% | Potency [18] | activation [20] 1.47%

CC1(C)CC(N=C=O)CC(C)(CN=C=O)C1 (stereo unspecified)
inactive: Potency [1] > 92 µM | activity change, negative = cytotoxicity [2] 13.5% | Potency [3] | Potency [4] | Potency [5] | Potency [6] | Potency [7] | Potency [8] | Potency [9] | Potency [10] | Potency [11] | Potency [12] | Potency [13] | Potency [14] | Potency [15] | Potency [16] | max response [19] 12.5% and -8% | activation [17] 0.263% and 0.482% | Potency [18] | activation [20] 2.53% and -0.0427%
